# Compound activity (PubChem)
# In the library only some 7.8% were active in any assay of this set; here they are far more common.
# HCMV inh – inhibitors of human cytomegalovirus. HFF cells, HCMV-luciferase reporter, 72 h; active compounds read low. activity change, negative = inhibition, % at 57.5 µM. 410,000 compounds, 4.5% hits; in the data active = activity change below about -60%; inconclusive = no clear call, values can overlap the other calls; inactive = above about -39%
#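 Cell-based, HFFs, 1000 cells/well, 16 h 37C; cpds in DMSO + HCMV-luc, MOI 1 PFU/cell; 72 h 37C; OneGlo luminescence after 5 min RT; norm. to buffer vs Salinomycin 10uM.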
# HCV inhibitor – HCV inhibition; Huh7.5.1 HCVcc-Cre infection, luciferase reporter, 44 h; Potency, µM (highest dose often 41.8 µM), inactives show at the highest dose activity change, negative = inhibition, actives largely listed as inhibitors; 340,000 compounds, 3.4% hits; AID 651820; active = well fitted inhibition curve with a large enough effect; inconclusive = small, poorly fitted or top-dose-only effect, or another doubt; inactive = no such curve, though single readings can be large or run the other way; note: potency is the fitted concentration of half-maximal effect
#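 Whole-lifecycle infectious HCVcc-Cre system; cells 1,000/well, compound then virus (~0.5 moi) added 4 h after plating, 44 h culture. Luciferase read 15 sec following 15 min substrate incubation, room temp.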
# Vaccinia Venus – inhibitors of vaccinia virus (Venus reporter); Vaccinia virus Venus reporter expression, fluorescence; Potency, µM (top dose mostly 36.5 µM), for inactives: at the highest dose activity change, negative = inhibition, most hits filed as inhibitors; 330,000 compounds, 0.46% hits; AID 720580; calls by dose curve; tested in A549 cells; note: potency is the fitted concentration of half-maximal effect; nearly all actives have a fitted effect of over 30% in size
# LASV entry inh – Lassa virus entry inhibition; Potency, µM (titrated, usually from 37.9 µM), inactives show top-dose activity change, negative = inhibition, usual class: inhibitors; Lassa virus pseudotype entry inhibition, cell reporter; AID 540256; 300,000 compounds, 1.2% hits; calls by dose curve; tested in HEK293 cells; note: potency is the fitted concentration of half-maximal effect; nearly all actives have a fitted effect of over 50% in size
# Vaccinia mCherry – inhibitors of vaccinia virus infection (mCherry reporter signal); Vaccinia virus mCherry reporter infection, fluorescence; Potency, µM (titrated, usually from 36.5 µM), for inactives: top-dose activity change, negative = inhibition, hits mostly inhibitors; 310,000 compounds, 0.63% hits; calls by dose curve; tested in A549 cells; note: potency is the fitted concentration of half-maximal effect; nearly all actives have a fitted effect of over 35% in size
# Marburg entry inh – inhibitors of Marburg virus binding or cell entry; Potency, µM (top dose mostly 37.8 µM), without a hit: at the top dose activity change, negative = inhibition, most hits filed as inhibitors; Marburg virus pseudotyped entry inhibition, cell reporter; 300,000 compounds, 1.8% hits; calls by dose curve; tested in HEK293 cells; note: potency is the fitted concentration of half-maximal effect
# The depositor's hits bear a star; i = inactive; ? = inconclusive; / = not tested or not shown; ! = not confirmed by another sample; [ ] = remark or other dose. % is set by controls: 0 for no effect and ±100 for the full control effect.
SMILES,HCMV inh,HCV inhibitor,Vaccinia Venus,LASV entry inh,Vaccinia mCherry,Marburg entry inh
CC(C)c1noc(-c2ccccc2OCC(=O)Nc2cccc([N+](=O)[O-])c2)n1,9,/,0%,1%[46.1 µM],0%,?
COC(=O)C1CCN(Cc2ccc3c(c2)CN(C(=O)c2ccc4nc(C)c(C)nc4c2)CCO3)CC1,/,/,-2%,/,-12%,/
COc1cc(SC)ccc1C(=O)N1CCN(c2ccccc2)CC1,-2,-21%,-17%,13µM*,-14%,-23%[46.1 µM]
CC(=O)N1CCOc2cc(S(=O)(=O)NCc3ccccc3Cl)c(C)cc21,-27,/,-15%,?,-2%,/
COC(=O)c1cc(=O)c2c(C)nc(C(Cl)(Cl)Cl)nc2[nH]1,-100*,8%,-21%,-1%,-8%,28%[46.1 µM]
CN(C)CCCN(C(=O)c1ccc(Br)s1)c1nc2ccc(F)cc2s1,28,/,-9%,18%[46.1 µM],-19%,/
C[C@@H](C(=O)O)c1cccc(C(=O)c2ccccc2)c1,/,/,/,/,/,-3%
COC(=O)CC=C[C@@H](C)[C@H](OC)c1ccccc1Br,/,/,/,?,/,0.6µM*!
COc1ccc(-c2noc(CN(C(C)C)S(=O)(=O)c3ccc(Br)cc3)n2)cc1,-6,/,-13%,-7%[46.1 µM],-19%,-12%[46.1 µM]
CC1=C(C(=O)OCc2ccc(C)cc2)C(c2ccccc2F)CC(=O)N1 (stereo not given),-18,/,-14%,?,-8%,?
COc1ccc(CNC(=O)c2ccc3ccccc3n2)cc1OC,?,10µM*,-14%,?,-27%,?
COc1cc(NC(=O)Nc2cccc(-c3noc(C)n3)c2)cc(OC)c1OC,-77*,/,-13%,0%[46.1 µM],-7%,/
N#CC1(NC(=O)Cn2ncc(Cl)c(Cl)c2=O)CCCCC1,-14,4.5µM*,?,?,?,?
CC(=O)N1c2ccc(S(=O)(=O)N3CCC(C(=O)Nc4cccc(Cl)c4C)CC3)cc2CC1C (stereo not given),-29,/,-16%,-7%[46.1 µM],-7%,/
COc1ccc(S(=O)(=O)NCc2ccco2)c2ccccc12,-66*,3%,-10%,15%,-6%,3%
COc1ccc(-c2noc(CSc3nc(N)c(-c4ccccc4)c(=O)[nH]3)n2)cc1OC,-14,?,-18%,-12%,/,-6%
COC(=O)C1=C(c2ccc(Cl)c(C(F)(F)F)c2)C[C@@H]2CC[C@H]1N2C(=O)N1CCC(O)(c2ccc(Cl)cc2)CC1,5,10µM*,?,/,-20%,/
Cc1ccc(-c2c[n+](Cc3ccc(Cl)cc3)c3n2CCC3)cc1,-79*,-12%,-14%,?,i,-24%
CCN(CC)c1ccc(/C=C/c2ccc3ccccc3n2)cc1,/,/,i,/,i,/
CCOc1cc(NC(=O)c2ccco2)c(OCC)cc1NC(=O)Cc1cccc(OC)c1,-33,13µM*,-21%,?,/,3%
Cn1c(=O)c(Nc2ccc(O)cc2)c2c3c(cccc31)C(=O)c1ccccc1-2,-61*,?,-20%,-4%,-28%,-29%
S=c1[nH]nc(COc2ccccc2)n1/N=C/C(Cl)=C/c1ccccc1,12,-27%,/,18µM*,/,2%
Cc1ccc(S(=O)(=O)NCCc2csc(-c3cccc(F)c3)n2)cc1,-24,/,-14%,-1%[46.1 µM],-3%,/
COc1ccc(COC(=O)NNC(=O)c2ccccc2Cl)cc1,19,-1%,-11%,4µM*,/,1%
CN(CC(=O)Nc1ccc(Cl)cc1)C(=O)c1ccc(N2CCCC2=O)cc1,-15,22%,/,/,/,/
COc1ccc2c(c1)c(C(=O)CN(C)C)c(C)n2C,/,/,-9%,/,1%,/
COc1cc2c(cc1NC(=O)CSc1cccc[n+]1[O-])oc1ccccc12,9,?,-10%,12%,i,-9%
CCCCNC(=O)c1[nH]c(C)c(C(C)=O)c1C,-39,1%,-10%,-17%[46.1 µM],i,-13%[46.1 µM]
